Bioassay records from PubChem.
D1 antag: human D1 dopamine receptor antagonism. activity change, negative = inhibition, % at 10 µM. 3.2% of 360,000 active. HEK293 TREx D1 cells, calcium flux, dopamine EC80; stronger effect = lower value. P21728. AID 504652; in the data active = activity change below about -30%
Target sequence (P21728 whole entry, looked up): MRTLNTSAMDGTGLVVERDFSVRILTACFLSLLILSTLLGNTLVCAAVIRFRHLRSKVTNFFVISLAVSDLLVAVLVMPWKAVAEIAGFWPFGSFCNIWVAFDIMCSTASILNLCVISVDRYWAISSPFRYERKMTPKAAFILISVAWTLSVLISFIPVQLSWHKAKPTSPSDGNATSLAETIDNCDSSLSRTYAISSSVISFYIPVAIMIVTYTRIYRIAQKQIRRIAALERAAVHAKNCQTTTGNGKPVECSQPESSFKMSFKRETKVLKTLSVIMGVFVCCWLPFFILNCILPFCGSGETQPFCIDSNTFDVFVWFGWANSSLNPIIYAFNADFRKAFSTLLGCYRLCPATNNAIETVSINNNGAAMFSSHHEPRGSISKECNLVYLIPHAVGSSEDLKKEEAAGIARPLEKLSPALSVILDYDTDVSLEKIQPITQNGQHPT
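Allosteric or orthosteric antagonism assessed as attenuation of the calcium response to EC80 dopamine, added 180 s after compound, in induced HEK293 Trex D1 cells loaded with no-wash calcium dye.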
DRD3 antagonist: blocks the human D3 dopamine receptor. P35462. D3R cells, DiscoveRx beta-arrestin luminescence, antagonist mode; stronger effect = lower value. max response, negative = inhibition, %. 2.5% of 360,000 active; in the data active = max response below about -50%; inconclusive = no clear call, values can overlap the other calls
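Cells plated overnight at 1500 cells/well, then exposed to library compounds with dopamine controls for 90 minutes at 37 degrees C. DiscoveRx reagent added for 30–60 minutes at room temperature; luminescence read, quantitative HTS format.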
D3 ag: activates the human D3 dopamine receptor. D3R DiscoveRx beta-arrestin cells, luminescence, 90 min. max activation, %. 0.58% of 410,000 active; in the data active = max activation above about 30%
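Agonist-mode cell screen: cells plated at 1500/well and incubated overnight at 37 °C, then exposed to library compounds for 90 min at 37 °C. Detection reagent was added for 30–60 min at room temperature, and luminescence was read.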
D1 agonist: activates the human D1 dopamine receptor | P21728 | HEK293 T-REx D1 cells, calcium flux, agonist mode | activation, % at 2 µM | 1% of 360,000 active | AID 504660; in the data active = activation above about 30%
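Tetracycline-induced HEK293 TREx D1 cells, force-coupled to calcium signalling, were dye-loaded with a no-wash calcium kit. Compound was pin-added after a 10 s baseline. Fluorescence was read kinetically at 1 cycle/s for 180 s, with calcium rises flagged as agonism.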
D1 PAM: human D1 dopamine receptor positive modulation. P21728. HEK293 TREx D1 cells, calcium flux, dopamine EC20 potentiation. potentiation, % at 10 µM. 0.036% of 360,000 active. AID 504651; in the data active = potentiation above about 30%
Of the large screens only hits and unclear results are named; the others gave an inactive call. Shown are actives, neighbours in structure and some others; about 6.1% of the full set was active somewhere.

COc1ccc(OC)c(Nc2c3ccccc3nc3ccccc23)c1	D1 antag -54, DRD3 antagonist inconclusive
Cc1ccc(C)n1CCN1CCN(C(=O)c2ccco2)CC1	none
CN(Cc1ccco1)C(=O)CC[C@H]1O[C@@H](n2ccc(=O)[nH]c2=O)[C@H](O)[C@@H]1O	none (no result: D1 antag, D1 agonist, D1 PAM)
CC(C)Oc1cccc(C(=O)C2CCCN(Cc3cnc(N4CCCC4)s3)C2)c1 (centres undefined)	DRD3 antagonist -83
CCOC(=O)c1c(NC(=O)c2cc(-c3ccccc3OC)on2)sc(C)c1C	none (no result: DRD3 antagonist)
COc1cc(/C=C(/C(=O)O)c2ccc(-c3ccccc3)cc2)cc(OC)c1OC	D1 antag -42.5
COc1ccccc1CNc1ncc(-c2ccc(F)cc2)n1C	D1 antag -62.2
COc1ccc(OC)c(NC(=O)CSC2=Nc3ccccc3C3=NC(CC(=O)NCc4ccc5c(c4)OCO5)C(=O)N23)c1 (centres undefined)	none (no result: DRD3 antagonist)
O=C(CN(Cc1ccccc1)S(=O)(=O)c1cccc(C(F)(F)F)c1)NC1CCCCC1	D1 antag -31
COc1cc(-c2ccc(-[n+]3nc(-c4ccccc4)nn3-c3ccc([N+](=O)[O-])cc3)c(OC)c2)ccc1-[n+]1nc(-c2ccccc2)nn1-c1ccc([N+](=O)[O-])cc1	none (no result: D1 antag, DRD3 antagonist, D1 agonist, D1 PAM)
O=C(CCN1CCN(c2ccccc2)CC1)Nc1ccccc1F	DRD3 antagonist inconclusive, D3 ag 33.8
Cc1cccc(NC(=O)C2CC3CCC2C3)c1C (centres undefined)	none (no result: D1 antag, D1 agonist, D1 PAM)
COc1ccc2oc(=O)c(-c3csc(/C(C#N)=C/c4ccc(F)cc4)n3)cc2c1	D1 antag -31 (no result: DRD3 antagonist)
CCCN1CCN(CCCNC(=O)C2CCCN(c3nc4ccc(OCC)cc4s3)C2)CC1 (centres undefined)	none
CC(C)c1ccc(C2NC(=O)c3c(sc4c3CCN(C)C4)N2)cc1 (centres undefined)	none (no result: DRD3 antagonist)
O=S(=O)(c1ccc2c(c1)OCCO2)N1CCC(c2nc3ccc(Cl)cc3[nH]2)CC1	DRD3 antagonist inconclusive
O=C(CSc1nnc2n(C3CCCC3)c(=O)c3ccccc3n12)N1CCCCCC1	D3 ag 34
COc1ccc(NC(=O)C2CCCN(S(=O)(=O)c3ccc4[nH]c(=O)ccc4c3)C2)cc1Cl (centres undefined)	none (no result: DRD3 antagonist)
Cc1ccccc1NC(=O)Nc1nnc([C@@H]2C[C@H](O)[C@@H](CO)O2)s1	D3 ag 54 (no result: D1 antag, D1 agonist, D1 PAM)
O=C(Nc1ccccc1)c1ccc(CN2CCc3ccccc3C2)cc1	DRD3 antagonist inconclusive
COc1ccc(-c2ccc(C)cc2)cc1[C@H]1[C@@H]2C=CCC[C@@]2(C)C(=O)N1Cc1ccccc1	DRD3 antagonist -55.7
Cc1ccc(C(=O)N/C(=C/c2ccc(N(C)C)cc2)C(=O)NCC2CCCO2)cc1 (centres undefined)	D3 ag 35
Cc1cc(/C=N/n2cnnc2)c(O)c([N+](=O)[O-])c1	DRD3 antagonist -63
COc1ccc(-n2ncc3c(=O)n(CC(C)=O)cnc32)cc1	D1 antag -33.7
CCOC(=O)c1cnc2ccc(OCC)cc2c1NCc1ccccc1	D1 antag -31.9, D3 ag 48.3
O=C1CC(c2ccccc2)Cc2[nH]c(=O)c(-c3nc(-c4cccc(Cl)c4)cs3)cc21 (centres undefined)	none (no result: DRD3 antagonist)
O=C(COc1ccccc1F)OCc1cc(=O)n2nc(C3CC3)sc2n1	none (no result: DRD3 antagonist)
CCOc1ccccc1N(CC(=O)NCCSc1ccccc1)S(=O)(=O)c1ccccc1	none (no result: DRD3 antagonist)
Clc1nc(Cl)nc(NCCC2=CCCCC2)n1	none
Cc1ccc(NC(=O)C2CCN(S(=O)(=O)c3ccc(N4CCCC4=O)cc3)CC2)cc1Cl	D1 antag -71
CCOC(=O)c1c(C)[nH]c(C)c1S(=O)(=O)N(C)CC(=O)Nc1ccc(C)cc1Br	none (no result: DRD3 antagonist)
Oc1[nH]c2ccccc2c1N=NC(=S)NCCc1ccccc1	D1 antag -30
O=S(=O)(/N=C(/Nc1cc(N2CCOCC2)ncn1)c1ccccc1)c1ccccc1	none
CC(C)(C)c1ccc(C(=O)Nc2nnc(C3=COCCO3)o2)cc1	DRD3 antagonist -71
NC(=O)[C@@H]1CSSCCC(=O)N[C@@H](CCCCN=C(N)N)C(=O)NCC(=O)N[C@@H](CC(=O)O)C(=O)N[C@@H](Cc2c[nH]c3ccccc23)C(=O)N2CCC[C@H]2C(=O)N1	none (no result: D1 antag, DRD3 antagonist, D1 agonist, D1 PAM)
O=C(NCCCN1CCCC1)[C@H](CSCc1ccccc1)N1Cc2ccccc2C1=O	DRD3 antagonist -59.7
O=C1C2CCCCN2C(=O)N1CCCN1CCN(c2ccc(F)cc2)CC1 (centres undefined)	DRD3 antagonist -57.1
N#C/C(=C(/O)CSc1nnc(Cc2cccs2)n1C1CCCCC1)c1nc2ccccc2[nH]1	none
COc1ccc(C)cc1NC(=O)C(NS(=O)(=O)c1cccs1)c1ccccc1 (centres undefined)	D1 antag -35 (no result: DRD3 antagonist)
COc1ncnc(OC)c1S(=O)(=O)Nc1ccc(C(F)(F)F)cc1	D1 antag -31
COc1ccccc1N1CCN(CCCNC(=O)c2nnc(Cc3ccc(F)cc3Cl)o2)CC1	D1 antag -39.5 (no result: DRD3 antagonist)
CC(C)(C)c1cc(CN2CCN(CCO)CC2)cc(C(C)(C)C)c1O	DRD3 antagonist -81.8
Cc1ccc(NC(=O)c2cc(S(=O)(=O)N3CCC(C)CC3)cn2C)cc1Cl	none (no result: DRD3 antagonist)
Cc1ccc(-c2csc3ncnc(N4CCN(Cc5ccccc5)CC4)c23)cc1	none
CC(=O)NCC1CCCN(Cc2cn(-c3ccccc3)nc2-c2ccc3c(c2)OCO3)C1 (centres undefined)	none
CCOC(=O)c1cc(C)n(CC2CCC(C(=O)Nc3cc(OC)cc(OC)c3)CC2)c1C (centres undefined)	none (no result: DRD3 antagonist)
Cc1cc(/C=C2\SC(=O)N(C)C2=O)c(C)n1-c1ccc(O)cc1	none
O=C(NCC(c1ccco1)N1CCCCC1)c1ccc(NS(=O)(=O)c2ccc(F)cc2)cc1 (centres undefined)	none
OC[C@@H]1CN(Cc2ccc(F)cc2)C[C@H](n2cnc3c(NCc4ccc(F)cc4)ncnc32)O1	none (no result: D1 antag, D1 agonist, D1 PAM)
COc1ccc(C(CC(=O)N2CCOCC2)c2c(OC)cc(OC)c3c(-c4ccccc4)cc(=O)oc23)cc1 (centres undefined)	D1 antag -41
O=C1CCCC2=C1C(c1ccco1)Nc1ccc3ccccc3c12 (centres undefined)	D1 antag -36.3
Cc1cccc(CN2CCN(c3ccccn3)CC2)c1	DRD3 antagonist inconclusive (no result: D1 antag, D1 agonist, D1 PAM)
CCN(c1ccccc1)S(=O)(=O)c1ccc2c(c1)CC(C)N2C(=O)C1CC1 (centres undefined)	D1 antag -31.6
O=C(c1ccc(NC2=NC3CS(=O)(=O)CC3S2)cc1)N1CCN(c2ccccc2F)CC1 (centres undefined)	DRD3 antagonist -61
Cc1ccc(-c2nnc(Nc3ccccc3)c3ccccc23)cc1S(=O)(=O)NCC1CCCO1 (centres undefined)	none
CC(CCc1ccc(O)cc1)NCc1ccc(Br)cc1 (centres undefined)	D3 ag 80, D1 agonist 31
CN(CCCC(=O)O)c1ccc(N=Nc2ccc([N+](=O)[O-])cc2)cc1	DRD3 antagonist -87 (no result: D1 antag, D1 agonist, D1 PAM)
COc1ccc(CCC(C)Nc2ccc(F)c(F)c2)cc1 (centres undefined)	none
COc1cc(OC)c(NC(=O)Cn2c(=O)c(C(F)(F)F)nc3ccccc32)cc1Cl	none (no result: DRD3 antagonist)
CC(C)(C)OC(=O)NCCCCCNC(=O)c1nc[nH]c1C(=O)N1CCc2ccccc2C1	D3 ag 38 (no result: D1 antag, D1 agonist, D1 PAM)
Cc1ccc(CN2CCN(CC(=O)NC(C)c3ccc4c(c3)OCCO4)C2=O)cc1 (centres undefined)	D1 agonist 44 (no result: D1 PAM)
